From PubChem BioAssay (Tox21)
Records with an inconclusive call do not appear. Active and inactive are the calls of the source. Unless noted, calls follow the shape of the dose curve; as a rule, active = well fitted curve in the direction sought with a large enough effect in the repeat runs; inconclusive = weak or mixed curves; inactive = no such curve, though single readings can be large; an effect the other way counts as inactive or inconclusive.

Key:
[1] = target: Progesterone receptor (Homo sapiens) (UniProt P06401); assay: qHTS assay to identify small molecule agonists of the progesterone receptor (PR) signaling pathway (AID 1346784; calls by dose curve; also: nearly all actives have a fitted effect of over 30% in size)
Chain of Progesterone receptor (Homo sapiens) (P06401 whole entry, looked up): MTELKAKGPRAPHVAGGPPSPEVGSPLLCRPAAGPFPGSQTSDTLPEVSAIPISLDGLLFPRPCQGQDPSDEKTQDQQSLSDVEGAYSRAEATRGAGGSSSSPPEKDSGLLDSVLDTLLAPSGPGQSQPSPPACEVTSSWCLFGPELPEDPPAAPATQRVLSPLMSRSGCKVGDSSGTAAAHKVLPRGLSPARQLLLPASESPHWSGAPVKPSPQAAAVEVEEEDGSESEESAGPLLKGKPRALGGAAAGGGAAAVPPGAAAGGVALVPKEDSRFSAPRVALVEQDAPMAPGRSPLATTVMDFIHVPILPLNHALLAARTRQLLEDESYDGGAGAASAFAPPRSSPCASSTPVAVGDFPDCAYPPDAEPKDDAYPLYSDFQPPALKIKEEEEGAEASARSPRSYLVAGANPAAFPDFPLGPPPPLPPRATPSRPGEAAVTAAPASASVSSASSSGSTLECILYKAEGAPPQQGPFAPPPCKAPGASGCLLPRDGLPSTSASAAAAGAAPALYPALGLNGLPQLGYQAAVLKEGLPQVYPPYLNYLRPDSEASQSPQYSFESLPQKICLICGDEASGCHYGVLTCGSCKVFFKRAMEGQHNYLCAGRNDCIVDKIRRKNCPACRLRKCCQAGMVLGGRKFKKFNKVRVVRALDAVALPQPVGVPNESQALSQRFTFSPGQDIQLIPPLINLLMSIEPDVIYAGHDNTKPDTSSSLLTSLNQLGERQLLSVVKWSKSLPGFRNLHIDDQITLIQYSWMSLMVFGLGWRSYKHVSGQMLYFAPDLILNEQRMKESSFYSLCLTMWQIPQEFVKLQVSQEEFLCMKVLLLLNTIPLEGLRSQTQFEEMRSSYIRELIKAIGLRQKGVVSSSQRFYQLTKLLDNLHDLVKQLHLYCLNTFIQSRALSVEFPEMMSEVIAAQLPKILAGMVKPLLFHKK
In short: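 PR-UAS-bla HEK 293T cells (beta-lactamase reporter under UAS) in 2% charcoal-stripped FBS, dosed with 23 nL compound after 6 hr, incubated 16hr at 37C. LiveBLAzer B/G FRET substrate added, fluorescence read after 2 hours.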

[2] = qHTS assay to identify small molecule antagonists of the progesterone receptor (PR) signaling pathway - cell viability counter screen (AID 1346798); also: series mostly up to about 92 µM; nearly all actives have a fitted effect of over 50% in size
In short: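 PR-UAS-bla HEK293T cells, 3,000/well in 2% charcoal-stripped FBS medium, dosed with compounds plus R5020 agonist and incubated 16 h at 37C. Viability then measured in the same wells by CellTiter-Glo luminescence after 30 min at RT.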

[3] = qHTS assay to identify small molecule agonists of the progesterone receptor (PR) signaling pathway - cell viability counter screen (AID 1346799; calls by dose curve; also: nearly all actives have a fitted effect of over 45% in size)
In short: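 Counter screen in the PR-UAS-bla HEK293T wells (2% charcoal-stripped FBS, 16 h compound exposure at 37 C) after the bla read. CellTiter-Glo added, 30 min at room temperature, luminescence read as cell viability.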

[4] = qHTS assay to identify small molecule antagonists of the TGF-beta/Smad signaling pathway - cell viability counter screen (AID 1346824); also: nearly all actives have a fitted effect of over 50% in size
In short: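 Cytotoxicity counter-screen run in the same wells as the beta-lactamase Smad reporter read: CellTiter-Glo luminescence after 30 min at room temperature. HEK 293T SBE-bla cells had 5 hr compound exposure at 37 C with TGF-beta1 (0.25 ng/mL stock).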

[5] = qHTS assay to identify small molecule agonists of the TGF-beta/Smad signaling pathway - cell viability counter screen (AID 1346829); also: top concentration of the series differs between compounds; nearly all actives have a fitted effect of over 45% in size
In short: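 CellTiter-Glo luminescence readout; SBE-bla HEK 293T cells, overnight plating, compound 5 hr at 37 C/5% CO2, then bla substrate 2 hr RT, then CellTiter-Glo 30 min RT.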

[6] = qHTS assay to identify small molecule agonists of the TGF-beta/Smad signaling pathway (AID 1346859; active = well fitted activation curve with a large enough effect in the signal ratio in the repeat runs, not every such curve was filed as active; the % refers to the signal ratio; also: series mostly up to about 77 µM)
In short: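 SBE-bla HEK293T cells plated overnight, then compound exposure for 5 h at 37 C. Beta-lactamase reporter read with LiveBLAzer B/G FRET substrate after 2 h at room temperature, fluorescence at 405 nm excitation, 460/530 nm emission.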

[7] = target: Thyrotropin-releasing hormone receptor (Homo sapiens) (UniProt P34981); assay: qHTS assay to identify small molecule antagonists of the thyrotropin-releasing hormone receptor (TRHR) signaling pathway (AID 1346877; active = well fitted inhibition curve with a large enough effect in the repeat runs, not every such curve was filed as active; also: series mostly up to about 51 µM)
Chain of Thyrotropin-releasing hormone receptor (Homo sapiens) (P34981 whole entry, looked up): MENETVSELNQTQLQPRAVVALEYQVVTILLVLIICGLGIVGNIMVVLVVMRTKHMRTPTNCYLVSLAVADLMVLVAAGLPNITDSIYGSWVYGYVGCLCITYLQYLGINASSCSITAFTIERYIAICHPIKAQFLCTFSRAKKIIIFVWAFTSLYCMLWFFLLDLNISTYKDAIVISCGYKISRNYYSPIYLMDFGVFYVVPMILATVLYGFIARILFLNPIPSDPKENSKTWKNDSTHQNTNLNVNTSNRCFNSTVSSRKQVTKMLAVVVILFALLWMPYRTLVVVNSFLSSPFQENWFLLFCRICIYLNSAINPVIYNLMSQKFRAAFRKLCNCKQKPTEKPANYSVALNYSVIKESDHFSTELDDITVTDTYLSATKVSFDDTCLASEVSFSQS
In short: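 Screening used HEK293 cells engineered with TRHR, with a brief 5 min room-temperature compound exposure preceding addition of TRH to 1 nM. The read-out was kinetic calcium-dye fluorescence, concentration-response from 15 doses in triplicate.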

[8] = target: Thyrotropin-releasing hormone receptor (Homo sapiens) (UniProt P34981); assay: qHTS assay to identify small molecule agonists of the thyrotropin-releasing hormone receptor (TRHR) signaling pathway (AID 1346891; calls by dose curve; also: series mostly up to about 58 µM)
In short: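 HEK293 cells expressing TRHR plated 18 h at 37 C/5% CO2, calcium dye-loaded 2 h at 37 C, then compound added (agonist mode); kinetic calcium fluorescence read 3 min at 1 s intervals; 15 concentrations in triplicate.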

[9] = Human pregnane X receptor (PXR) small molecule agonists, qHTS cell viability counter screen (AID 1346977); also: nearly all actives have a fitted effect of over 50% in size
In short: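 PXR-Luc HepG2 cells (2,000/well, 5% charcoal-stripped FBS) preincubated 5 hr, then exposed to compounds 24 hr at 37 C. Viability read in the same wells by CellTiter-Fluor fluorescence, reagent added at 23 hr, 1 hr incubation.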

[10] = Caspase-3/7 induction in HepG2 cells by small molecules, qHTS assay (AID 1346978); also: nearly all actives have a fitted effect of over 15% in size
In short: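 Caspase-3/7 induction was measured by Caspase-Glo 3/7 luminescence (30 min, room temperature) after a 17 hr compound exposure of wild-type HepG2 cells seeded at 2,000 per well and pre-incubated 5 hr.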

[11] = Caspase-3/7 induction in CHO-K1 cells by small molecules, qHTS cell viability counter screen (AID 1346979); also: nearly all actives have a fitted effect of over 35% in size
In short: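 Wild-type CHO-K1 cells (1,500/well) treated with compound after 5 h plating; after 16 h at 37C, viability read as CellTiter-Fluor fluorescence following 1 h reagent incubation, in the same wells as the caspase read.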

[12] = Caspase-3/7 induction in CHO-K1 cells by small molecules, qHTS assay (AID 1346980); also: nearly all actives have a fitted effect of over 15% in size
In short: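 Luminescent Caspase-Glo 3/7 read (30min, room temperature) quantified apoptosis induction. Cells were wild-type CHO-K1, treated with compound for 17hr at 37 C and 5% CO2.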

[13] = Caspase-3/7 induction in HepG2 cells by small molecules, qHTS cell viability counter screen (AID 1346981); also: series mostly up to about 92 µM; nearly all actives have a fitted effect of over 30% in size
In short: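 Multiplexed with the caspase-3/7 assay: HepG2 cells, 16 hr compound treatment, CellTiter-Fluor viability detection by fluorescence.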

[14] = target: Nuclear receptor subfamily 1 group I member 2 (Homo sapiens) (UniProt O75469); assay: Human pregnane X receptor (PXR) small molecule agonists, qHTS assay (AID 1346982); also: nearly all actives have a fitted effect of over 35% in size
Chain of Nuclear receptor subfamily 1 group I member 2 (Homo sapiens) (O75469 whole entry, looked up): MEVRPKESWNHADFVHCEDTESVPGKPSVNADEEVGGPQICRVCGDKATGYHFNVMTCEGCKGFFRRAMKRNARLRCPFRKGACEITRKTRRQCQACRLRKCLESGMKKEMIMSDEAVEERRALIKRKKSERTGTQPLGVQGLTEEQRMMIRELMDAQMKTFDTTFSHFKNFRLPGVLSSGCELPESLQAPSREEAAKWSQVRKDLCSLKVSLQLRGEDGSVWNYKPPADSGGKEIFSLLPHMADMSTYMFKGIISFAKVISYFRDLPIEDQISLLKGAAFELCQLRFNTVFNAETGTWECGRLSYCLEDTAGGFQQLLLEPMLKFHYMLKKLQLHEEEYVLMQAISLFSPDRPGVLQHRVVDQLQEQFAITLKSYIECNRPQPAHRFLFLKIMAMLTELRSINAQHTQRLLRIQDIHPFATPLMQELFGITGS
In short: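 We seeded PXR-Luc HepG2 cells in assay medium containing 5% charcoal-stripped FBS, added compounds 5 hr later, incubated 24 hr, and read luminescence with ONE-Glo reagent.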

[15] = target: Nuclear receptor subfamily 1 group I member 2 (Rattus norvegicus) (UniProt Q9R1A7); assay: Rat pregnane X receptor (rPXR) activation by small molecules, qHTS assay (AID 1346983); conditions: rPXR luciferase reporter cells, One-Glo luminescence, 24 h; hits give high values; also: nearly all actives have a fitted effect of over 20% in size
Chain of Nuclear receptor subfamily 1 group I member 2 (Rattus norvegicus) (Q9R1A7 whole entry, looked up): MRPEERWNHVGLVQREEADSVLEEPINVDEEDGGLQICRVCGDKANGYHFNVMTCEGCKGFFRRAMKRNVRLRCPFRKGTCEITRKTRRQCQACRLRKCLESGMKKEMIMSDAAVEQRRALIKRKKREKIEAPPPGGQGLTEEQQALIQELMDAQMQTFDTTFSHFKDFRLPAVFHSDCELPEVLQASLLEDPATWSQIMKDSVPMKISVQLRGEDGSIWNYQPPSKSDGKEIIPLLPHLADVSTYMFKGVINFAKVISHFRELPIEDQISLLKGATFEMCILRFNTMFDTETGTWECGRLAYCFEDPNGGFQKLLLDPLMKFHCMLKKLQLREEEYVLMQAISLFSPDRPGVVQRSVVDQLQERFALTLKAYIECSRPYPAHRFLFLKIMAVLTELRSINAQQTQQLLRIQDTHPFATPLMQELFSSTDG
In short: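 Luminescent readout (One-Glo luciferase, 30 min room temperature) followed 24 hr compound treatment at 37 C of rPXR cells plated 2,000 per well and preincubated 5hr; qHTS format with compounds delivered in DMSO.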

[16] = target: Nuclear receptor subfamily 1 group I member 2 (Homo sapiens) (UniProt O75469); assay: CYP3A4 induction through human pregnane X receptor (PXR) by small molecules, qHTS assay (AID 1346984); also: nearly all actives have a fitted effect of over 40% in size
In short: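 qHTS, concentration-response format: HepG2 DPX-2 line, PXR/CYP3A4-luc. Exposure 24 h, 37C. Substrate Luciferin-IPA 3uM final, 3 h. Detection One-Glo, 30 min RT.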

[17] = target: Nuclear receptor subfamily 1 group I member 2 (Homo sapiens) (UniProt O75469); assay: Human pregnane X receptor (PXR) activation by small molecules, qHTS assay (AID 1346985); also: nearly all actives have a fitted effect of over 40% in size
In short: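 DPX-2 cells (HepG2 co-transfected with a PXR response element and a CYP3A4-promoter luciferase construct) were seeded at 2,000 per well, rested 5 hr at 37C, then exposed to DMSO-dissolved compounds for 24 hr. Activation was read as luciferase luminescence.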

[18] = target: Cytochrome P450 2D6 (Homo sapiens) (UniProt P10635); assay: Cytochrome P450 Family 2 Subfamily D Member 6 (CYP2D6) small molecule antagonists: luciferase reporter qHTS assay (AID 1671196); also: series mostly up to about 120 µM; nearly all actives have a fitted effect of over 50% in size
Chain of Cytochrome P450 2D6 (Homo sapiens) (P10635 whole entry, looked up): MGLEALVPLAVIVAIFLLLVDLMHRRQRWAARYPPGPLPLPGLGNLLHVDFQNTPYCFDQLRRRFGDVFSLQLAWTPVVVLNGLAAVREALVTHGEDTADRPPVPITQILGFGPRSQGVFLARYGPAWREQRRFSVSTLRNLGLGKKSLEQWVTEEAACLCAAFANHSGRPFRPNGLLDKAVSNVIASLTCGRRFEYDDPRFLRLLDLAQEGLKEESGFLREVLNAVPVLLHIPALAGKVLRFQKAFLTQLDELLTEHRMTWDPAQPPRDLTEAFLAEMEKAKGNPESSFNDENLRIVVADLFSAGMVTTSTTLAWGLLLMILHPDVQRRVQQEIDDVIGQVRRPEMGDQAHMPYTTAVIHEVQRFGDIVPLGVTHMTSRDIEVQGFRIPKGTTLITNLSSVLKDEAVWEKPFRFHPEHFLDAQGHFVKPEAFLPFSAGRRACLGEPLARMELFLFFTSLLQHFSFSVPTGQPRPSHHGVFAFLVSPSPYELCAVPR
In short: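 Luminescence (RLU), read 20 min after detection reagent, indicated CYP2D6 conversion of proluciferin to luciferin during a 1 h NADPH-dependent reaction at room temperature.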

[19] = target: Progesterone receptor (Homo sapiens) (UniProt P06401); assay: qHTS assay to identify small molecule antagonists of the progesterone receptor (PR) signaling pathway (AID 1346795; active = well fitted inhibition curve with a large enough effect in the signal ratio in the repeat runs, not every such curve was filed as active; the % refers to the signal ratio)
In short: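 PR-UAS-bla HEK293T cells with beta-lactamase reporter under UAS control, in 2% charcoal-stripped FBS, treated with compounds plus 1 nM promegestone (R5020, final) for 16 hr at 37C. Read-out: FRET beta-lactamase substrate fluorescence after 2 hr at room temperature.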

[20] = target: Cytochrome P450 2C19 (Homo sapiens) (UniProt P33261); assay: Cytochrome P450 Family 2 Subfamily C Member 19 (CYP2C19) small molecule antagonists: luciferase reporter qHTS assay (AID 1671197); also: series mostly up to about 120 µM; nearly all actives have a fitted effect of over 65% in size
Chain of Cytochrome P450 2C19 (Homo sapiens) (P33261 whole entry, looked up): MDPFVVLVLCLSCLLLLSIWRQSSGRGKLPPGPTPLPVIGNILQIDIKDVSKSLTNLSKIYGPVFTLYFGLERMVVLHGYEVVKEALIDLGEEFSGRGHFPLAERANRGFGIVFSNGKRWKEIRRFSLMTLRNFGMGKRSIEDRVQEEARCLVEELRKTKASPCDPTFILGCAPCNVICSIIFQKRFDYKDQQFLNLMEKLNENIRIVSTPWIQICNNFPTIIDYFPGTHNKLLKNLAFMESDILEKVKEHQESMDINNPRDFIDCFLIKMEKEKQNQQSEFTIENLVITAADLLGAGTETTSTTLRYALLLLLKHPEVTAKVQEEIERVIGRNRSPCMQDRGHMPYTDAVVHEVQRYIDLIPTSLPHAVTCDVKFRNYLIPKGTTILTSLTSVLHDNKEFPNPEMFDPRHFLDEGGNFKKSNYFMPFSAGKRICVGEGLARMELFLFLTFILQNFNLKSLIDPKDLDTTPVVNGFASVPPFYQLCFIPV
In short: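 Enzyme-substrate mix with proluciferin substrate (P450-Glo CYP2C19 system) preincubated with compounds 10 min at room temperature; NADPH regeneration solution added, 37C for 1 h; detection reagent stops reaction, luminescence read after 20 min. Ketoconazole positive control.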
% is scaled to controls: 0 for no effect and ±100 for the full control effect.

FC(F)OC(Cl)C(F)(F)F (stereo not drawn)
inactive: Potency [1] | Potency [2] | Potency [3] | Potency [4] | outcome [5] | outcome [6] | outcome [7] | outcome [8] | Potency [9] | Potency [10] | Potency [11] | outcome [12] | Potency [13] | Potency [14] | max activation [15] -3.14% | Potency [16] | Potency [17] | Potency [18]

NC(CSCC(=O)O)C(=O)O (stereo not drawn)
inactive: Potency [19] | Potency [2] | Potency [3] | Potency [4] | outcome [5] | outcome [6] | outcome [8] | Potency [9] | Potency [10] | Potency [11] | outcome [12] | Potency [13] | Potency [14] | max activation [15] -3.73% | Potency [16] | Potency [17] | Potency [18] | Potency [20]

CCS(=O)(=O)c1ccc(OC)c(C(=O)OC)c1
inactive: Potency [2] | Potency [3] | Potency [4] | outcome [5] | outcome [6] | outcome [7] | outcome [8] | Potency [9] | Potency [10] | Potency [11] | outcome [12] | Potency [13] | Potency [14] | Potency [18] | Potency [20]

CC(=O)CC(C)(C)C1CCCCC1
inactive: Potency [2] | Potency [3] | Potency [4] | outcome [5] | outcome [6] | outcome [7] | outcome [8] | Potency [9] | Potency [10] | Potency [11] | outcome [12] | Potency [14] | Potency [18] | Potency [20]

Cc1cccc(C)c1NC(=O)C(C)N (stereo not drawn)
inactive: Potency [4] | outcome [5] | outcome [6] | Potency [9] | Potency [10] | Potency [11] | outcome [12] | Potency [13] | Potency [14] | max activation [15] -0.615% | Potency [16] | Potency [17] | Potency [18] | Potency [20]

COC(=O)c1cc(C(=O)OC)cc(S(=O)(=O)O)c1
inactive: Potency [1] | Potency [4] | outcome [5] | outcome [6] | outcome [7] | outcome [8] | Potency [9] | Potency [10] | Potency [11] | outcome [12] | Potency [13] | Potency [14] | Potency [18] | Potency [20]
